High-throughput results: PubChem BioAssay, The Scripps Research Institute Molecular Screening Center
PAFAH2 inh = inhibitors of human PAFAH2; AID 492956; recombinant PAFAH2, FP-rhodamine activity probe, fluorescence polarization; 0.99% of 340,000 active; inhibition, % at 3.39 µM; Q99487;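 active = inhibition above the mean over all tested compounds plus 3 SD, cut at about 30% in these data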;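 also: inhibitors block probe labeling of enzyme so polarization drops; 0% = enzyme with DMSO and 100% = wells lacking PAFAH2 protein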
pPAFAH inh = pPAFAH (human) enzyme inhibition. Q13093. 1.5% of 330,000 active. inhibition, % at 3.39 µM. AID 463082. recombinant pPAFAH, FP-rhodamine probe fluorescence polarization;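 active = inhibition above the mean inhibition across the screen plus 3 SD, cut at about 25% in these data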;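 also: inhibitors block binding of the rhodamine activity-based probe so polarization drops; 0% = enzyme with DMSO and 100% = wells lacking pPAFAH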
PME-1 inh = PME-1 (human) inhibition | recombinant PME-1, FP-Rh probe fluorescence polarization | inhibition, % at 5.9 µM | 0.53% of 320,000 active | AID 2130;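 active = inhibition above the campaign mean of all compounds plus 3 SD, cut at about 26% in these data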;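 also: competitive labeling of PME-1 active site by serine hydrolase directed probe; 0% = PME-1 with DMSO and 100% = wells lacking PME-1 enzyme; inhibitors block probe labeling so polarization falls and inhibition rises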
Target sequence (Q9Y570 whole entry, looked up): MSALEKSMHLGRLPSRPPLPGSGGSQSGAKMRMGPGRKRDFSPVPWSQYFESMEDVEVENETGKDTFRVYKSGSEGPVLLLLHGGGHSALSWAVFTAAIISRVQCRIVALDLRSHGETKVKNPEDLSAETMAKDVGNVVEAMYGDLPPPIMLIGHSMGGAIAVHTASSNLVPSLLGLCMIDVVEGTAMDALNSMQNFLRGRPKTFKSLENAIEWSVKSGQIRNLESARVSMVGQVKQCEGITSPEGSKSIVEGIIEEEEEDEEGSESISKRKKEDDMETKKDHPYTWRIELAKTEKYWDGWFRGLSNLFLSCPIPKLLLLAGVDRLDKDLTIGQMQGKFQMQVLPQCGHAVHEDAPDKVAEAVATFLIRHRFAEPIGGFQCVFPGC
PAFAH1B3 inh = blocks human PAF acetylhydrolase 1B catalytic subunit 3; inhibition, % at 3.39 µM; AID 492972; recombinant PAFAH1B3, FP-rhodamine probe, fluorescence polarization; Q15102; 0.28% of 340,000 active;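 active = inhibition above the screen-wide average of all tested compounds plus 3 SD, cut at about 25% in these data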;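 also: 0% = enzyme with DMSO only and 100% = wells lacking PAFAH1B3 protein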
Target sequence (Q15102 whole entry, looked up): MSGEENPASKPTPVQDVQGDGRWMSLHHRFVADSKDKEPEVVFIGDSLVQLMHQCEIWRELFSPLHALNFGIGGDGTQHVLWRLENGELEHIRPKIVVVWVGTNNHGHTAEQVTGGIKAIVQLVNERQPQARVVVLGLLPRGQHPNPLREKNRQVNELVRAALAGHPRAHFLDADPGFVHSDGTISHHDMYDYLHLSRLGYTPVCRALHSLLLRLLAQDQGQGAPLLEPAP
PAFAH1B2 FP inh = inhibitors of human PAFAH1B2 | AID 492953 | P68402 | inhibition, % at 3.39 µM | recombinant PAFAH1B2, FP-rhodamine activity probe, fluorescence polarization | 1.2% of 340,000 active;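 active = inhibition above the mean of all tested compounds plus 3 SD, cut at about 24% in these data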;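 also: 0% = enzyme with DMSO and 100% = wells lacking PAFAH1B2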
Fam108B inh = Fam108B inhibition, counter-screen for RBBP9 inhibitors | recombinant Fam108B, FP-Rh probe fluorescence polarization | inhibition, % at 9.51 µM | 0.33% of 300,000 active;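 active = inhibition above the screen mean inhibition plus 3 SD, computed separately per campaign, cut at about 18% in these data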;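 also: inhibitors lower polarization as less probe binds the enzyme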
PAFAH2 FP conf = confirmation of human PAFAH2 inhibitors. shares compounds with PAFAH2 inh. recombinant PAFAH2, FP-rhodamine activity probe, fluorescence polarization. inhibition, % at 3.39 µM. 65% of 2,300 active. AID 493030;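 active = mean inhibition over three repeats above a set limit taken from the earlier primary screen, cut at about 30% in these data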;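 also: inhibitor blocks binding of rhodamine activity probe so polarization falls; 0% = enzyme with DMSO and 100% = wells lacking PAFAH2 protein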
* = called active by the depositor. This is a sample that favours compounds with a hit; in the whole collection about 2.8% have one here.

Screening COc1ccc(NC(=O)Nc2nnc(N3CCC(C)CC3)s2)cc1OC returned PAFAH2 inh 6, pPAFAH inh 2, PME-1 inh 20, PAFAH1B3 inh 1, PAFAH1B2 FP inh 10 and Fam108B inh 2.
`CC(NC(=O)COC(=O)C1(C)CC1(Cl)Cl)c1ccccc1` (centres undefined) gave PAFAH2 inh 10, pPAFAH inh -6, PME-1 inh -8, PAFAH1B3 inh 5 and PAFAH1B2 FP inh 7.
Cc1cccc2c(=O)oc(-c3ccccc3Cl)nc12 was read as PAFAH2 inh 49*, pPAFAH inh 8, PME-1 inh -4, PAFAH1B3 inh 5, PAFAH1B2 FP inh 4, Fam108B inh 3 and PAFAH2 FP conf 40*.
O=C(Cc1cccs1)Nc1nnc(Cc2ccccc2)s1 was read as PAFAH2 inh 21, pPAFAH inh 19, PME-1 inh -5, PAFAH1B3 inh -2, PAFAH1B2 FP inh -1 and Fam108B inh 7.
For CCCc1nn2c(=O)cc(CSCC(=O)Nc3cccc(OC)c3)nc2s1 the results were PAFAH2 inh -2, pPAFAH inh 1, PME-1 inh 4, PAFAH1B3 inh 3, PAFAH1B2 FP inh -1 and Fam108B inh -2.
COc1ccc(-c2csc3nc(-c4ccc(C)cc4)oc(=O)c23)cc1OC was read as PAFAH2 inh 7, pPAFAH inh 8, PME-1 inh 10, PAFAH1B3 inh 11, PAFAH1B2 FP inh 3 and Fam108B inh -1.
For S=c1nc(NCc2cccc(Cl)c2)c2ccccc2[nH]1 the results were PAFAH2 inh -2, pPAFAH inh 9, PME-1 inh 1, PAFAH1B3 inh -2, PAFAH1B2 FP inh 5 and Fam108B inh -1.
CC1CCC(C(C)C)C(OC(=O)COC(=O)c2ccc(N)cc2)C1 (centres undefined) was read as PAFAH2 inh 53*, pPAFAH inh 7, PME-1 inh -3, PAFAH1B3 inh -4, PAFAH1B2 FP inh 15, Fam108B inh -1 and PAFAH2 FP conf 34*.
For Cc1ccc(S(=O)(=O)N(C)C)cc1NC(=O)COC(=O)c1ccc2c(c1)NC(=O)CS2 the results were PAFAH2 inh 52*, pPAFAH inh 4, PME-1 inh 16, PAFAH1B3 inh 8, PAFAH1B2 FP inh 4, Fam108B inh -2 and PAFAH2 FP conf 43*.
Screening Cn1nccc1C(=O)OCC(=O)Nc1ccccc1Cl returned PAFAH2 inh -4, PAFAH1B3 inh 1 and PAFAH1B2 FP inh 1.
Screening CC(=O)Oc1ccc2nc(/C=C/c3ccccc3)oc(=O)c2c1 returned PAFAH2 inh 76*, pPAFAH inh 0, PME-1 inh -4, PAFAH1B3 inh 5, PAFAH1B2 FP inh 2, Fam108B inh -2 and PAFAH2 FP conf 71*.
CC(=O)OCC1=C(C(=O)O)N2C(=O)C(NC(=O)c3ccc(COc4c(C)cccc4Cl)o3)C2SC1 (centres undefined) was read as PAFAH2 inh 43*, pPAFAH inh 15, PME-1 inh -5, PAFAH1B3 inh -2, PAFAH1B2 FP inh -5, Fam108B inh -5 and PAFAH2 FP conf 41*.
`COc1ccc(/C=C/C(=O)OCC(=O)NCCc2ccccc2)c(OC)c1` gave PAFAH2 inh 76*, pPAFAH inh 17, PAFAH1B3 inh 5, PAFAH1B2 FP inh -2 and PAFAH2 FP conf 60*.
COC(=O)C1CCN(C(=O)COC(=O)/C=C/c2ccc(O)c(OC)c2)CC1 was read as PAFAH2 inh -1, pPAFAH inh 4, PAFAH1B3 inh -4 and PAFAH1B2 FP inh 6.
Screening Cc1ccc(NC(=O)COC(=O)c2ccn(C)n2)cc1 returned PAFAH2 inh 68*, pPAFAH inh 3, PME-1 inh 4, PAFAH1B3 inh -1, PAFAH1B2 FP inh 1, Fam108B inh 0 and PAFAH2 FP conf 63*.
Screening COc1ccc(OC)c(/C=C/C(=O)OCC(=O)NCc2ccco2)c1 returned PAFAH2 inh 40*, pPAFAH inh 0, PME-1 inh 2, PAFAH1B3 inh 7, PAFAH1B2 FP inh 1 and PAFAH2 FP conf 28.
Cc1cc(=O)oc2cc(OCC(O)Cn3ccnc3)ccc12 (centres undefined) was read as PAFAH2 inh 4, pPAFAH inh 5, PME-1 inh 0, PAFAH1B3 inh 10, PAFAH1B2 FP inh 4 and Fam108B inh -2.
For O=C(CNC(=O)c1ccc(Cl)cc1Cl)OCCCn1c(=O)[nH]c2ccccc21 the results were PAFAH2 inh 2, pPAFAH inh 5, PME-1 inh -4, PAFAH1B3 inh 0, PAFAH1B2 FP inh -4 and Fam108B inh -1.
`COCCN(C(=O)c1ccc(C#N)cc1)c1c(N)n(Cc2ccccc2)c(=O)[nH]c1=O` gave PAFAH2 inh 5, pPAFAH inh 2, PME-1 inh -1, PAFAH1B3 inh 2 and PAFAH1B2 FP inh 6.
`CCOc1ccccc1C(=O)Nc1cc(C)ccc1NC(=O)c1ccco1` gave PAFAH2 inh 1, pPAFAH inh 3, PME-1 inh -2, PAFAH1B3 inh 11, PAFAH1B2 FP inh 8 and Fam108B inh -4.
Screening N#Cc1cccc(NC(=O)COC(=O)c2cccc(N3C(=O)c4ccccc4C3=O)c2)c1 returned PAFAH2 inh 67*, pPAFAH inh 10, PME-1 inh -2, PAFAH1B3 inh -13, PAFAH1B2 FP inh -13, Fam108B inh -5 and PAFAH2 FP conf 79*.
Screening COc1ccc(C(=O)OCC(=O)Nc2c(C)cccc2C)c(OC)c1OC returned PAFAH2 inh 52*, pPAFAH inh 2, PME-1 inh 3, PAFAH1B3 inh 4, PAFAH1B2 FP inh 2, Fam108B inh 0 and PAFAH2 FP conf 43*.
`COc1cccc(OC)c1C(=O)OCC(=O)NCC(C)C` gave PAFAH2 inh 14, pPAFAH inh 3, PME-1 inh 0, PAFAH1B3 inh 0, PAFAH1B2 FP inh 8 and Fam108B inh 3.
O=C(COC(=O)C1C2CC3OC(=O)C1C3C2)Nc1ccccc1 (centres undefined) was read as PAFAH2 inh 75*, pPAFAH inh 2, PME-1 inh -11, PAFAH1B3 inh 6, PAFAH1B2 FP inh -2, Fam108B inh 1 and PAFAH2 FP conf 66*.
For O=C(c1ccc(Oc2ccc([N+](=O)[O-])cc2Cl)cc1)N1CCCC1 the results were PAFAH2 inh 40*, pPAFAH inh 14, PME-1 inh 0, PAFAH1B3 inh -3, PAFAH1B2 FP inh 2, Fam108B inh 9 and PAFAH2 FP conf 30*.
`COc1ccc2oc(C(=O)OCC(=O)NC3(C#N)CCCC3)c(C)c2c1` gave PAFAH2 inh 53*, pPAFAH inh 8, PME-1 inh 0, PAFAH1B3 inh 2, PAFAH1B2 FP inh -3, Fam108B inh 3 and PAFAH2 FP conf 38*.
